For 3 compounds, inhibition results are on record in PubChem BioAssay AID624325 (Sanford-Burnham Center for Chemical Genomics, 2012).

For orientation: inhibition means how much of the control response was suppressed.

Hit rate of the full screen: of about 2,300 compounds, about 1,000 (43%) were called active.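 How the source made its calls: active means compounds inhibiting the enzyme by at least 50% at 15 µM in any one of the replicates; inactive means the rest.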 The set was probably picked from earlier hits. These entries were drawn from the full list.

For this assay, the target named is Fatty acid synthase (Homo sapiens) (UniProt P49327). As to the kind of experiment: FAS thioesterase domain inhibitors, confirmation, biochemical, fluorescence intensity, single concentration (AID 624325).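 Further: 0% = enzyme with DMSO only and 100% = wells lacking enzyme.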 To be noted: recombinant FAS-TE, OMFH fluorogenic substrate, at 15 µM, stronger effect = higher value.
Chain of Fatty acid synthase (Homo sapiens) (P49327 whole entry, looked up, the tested form may be a part): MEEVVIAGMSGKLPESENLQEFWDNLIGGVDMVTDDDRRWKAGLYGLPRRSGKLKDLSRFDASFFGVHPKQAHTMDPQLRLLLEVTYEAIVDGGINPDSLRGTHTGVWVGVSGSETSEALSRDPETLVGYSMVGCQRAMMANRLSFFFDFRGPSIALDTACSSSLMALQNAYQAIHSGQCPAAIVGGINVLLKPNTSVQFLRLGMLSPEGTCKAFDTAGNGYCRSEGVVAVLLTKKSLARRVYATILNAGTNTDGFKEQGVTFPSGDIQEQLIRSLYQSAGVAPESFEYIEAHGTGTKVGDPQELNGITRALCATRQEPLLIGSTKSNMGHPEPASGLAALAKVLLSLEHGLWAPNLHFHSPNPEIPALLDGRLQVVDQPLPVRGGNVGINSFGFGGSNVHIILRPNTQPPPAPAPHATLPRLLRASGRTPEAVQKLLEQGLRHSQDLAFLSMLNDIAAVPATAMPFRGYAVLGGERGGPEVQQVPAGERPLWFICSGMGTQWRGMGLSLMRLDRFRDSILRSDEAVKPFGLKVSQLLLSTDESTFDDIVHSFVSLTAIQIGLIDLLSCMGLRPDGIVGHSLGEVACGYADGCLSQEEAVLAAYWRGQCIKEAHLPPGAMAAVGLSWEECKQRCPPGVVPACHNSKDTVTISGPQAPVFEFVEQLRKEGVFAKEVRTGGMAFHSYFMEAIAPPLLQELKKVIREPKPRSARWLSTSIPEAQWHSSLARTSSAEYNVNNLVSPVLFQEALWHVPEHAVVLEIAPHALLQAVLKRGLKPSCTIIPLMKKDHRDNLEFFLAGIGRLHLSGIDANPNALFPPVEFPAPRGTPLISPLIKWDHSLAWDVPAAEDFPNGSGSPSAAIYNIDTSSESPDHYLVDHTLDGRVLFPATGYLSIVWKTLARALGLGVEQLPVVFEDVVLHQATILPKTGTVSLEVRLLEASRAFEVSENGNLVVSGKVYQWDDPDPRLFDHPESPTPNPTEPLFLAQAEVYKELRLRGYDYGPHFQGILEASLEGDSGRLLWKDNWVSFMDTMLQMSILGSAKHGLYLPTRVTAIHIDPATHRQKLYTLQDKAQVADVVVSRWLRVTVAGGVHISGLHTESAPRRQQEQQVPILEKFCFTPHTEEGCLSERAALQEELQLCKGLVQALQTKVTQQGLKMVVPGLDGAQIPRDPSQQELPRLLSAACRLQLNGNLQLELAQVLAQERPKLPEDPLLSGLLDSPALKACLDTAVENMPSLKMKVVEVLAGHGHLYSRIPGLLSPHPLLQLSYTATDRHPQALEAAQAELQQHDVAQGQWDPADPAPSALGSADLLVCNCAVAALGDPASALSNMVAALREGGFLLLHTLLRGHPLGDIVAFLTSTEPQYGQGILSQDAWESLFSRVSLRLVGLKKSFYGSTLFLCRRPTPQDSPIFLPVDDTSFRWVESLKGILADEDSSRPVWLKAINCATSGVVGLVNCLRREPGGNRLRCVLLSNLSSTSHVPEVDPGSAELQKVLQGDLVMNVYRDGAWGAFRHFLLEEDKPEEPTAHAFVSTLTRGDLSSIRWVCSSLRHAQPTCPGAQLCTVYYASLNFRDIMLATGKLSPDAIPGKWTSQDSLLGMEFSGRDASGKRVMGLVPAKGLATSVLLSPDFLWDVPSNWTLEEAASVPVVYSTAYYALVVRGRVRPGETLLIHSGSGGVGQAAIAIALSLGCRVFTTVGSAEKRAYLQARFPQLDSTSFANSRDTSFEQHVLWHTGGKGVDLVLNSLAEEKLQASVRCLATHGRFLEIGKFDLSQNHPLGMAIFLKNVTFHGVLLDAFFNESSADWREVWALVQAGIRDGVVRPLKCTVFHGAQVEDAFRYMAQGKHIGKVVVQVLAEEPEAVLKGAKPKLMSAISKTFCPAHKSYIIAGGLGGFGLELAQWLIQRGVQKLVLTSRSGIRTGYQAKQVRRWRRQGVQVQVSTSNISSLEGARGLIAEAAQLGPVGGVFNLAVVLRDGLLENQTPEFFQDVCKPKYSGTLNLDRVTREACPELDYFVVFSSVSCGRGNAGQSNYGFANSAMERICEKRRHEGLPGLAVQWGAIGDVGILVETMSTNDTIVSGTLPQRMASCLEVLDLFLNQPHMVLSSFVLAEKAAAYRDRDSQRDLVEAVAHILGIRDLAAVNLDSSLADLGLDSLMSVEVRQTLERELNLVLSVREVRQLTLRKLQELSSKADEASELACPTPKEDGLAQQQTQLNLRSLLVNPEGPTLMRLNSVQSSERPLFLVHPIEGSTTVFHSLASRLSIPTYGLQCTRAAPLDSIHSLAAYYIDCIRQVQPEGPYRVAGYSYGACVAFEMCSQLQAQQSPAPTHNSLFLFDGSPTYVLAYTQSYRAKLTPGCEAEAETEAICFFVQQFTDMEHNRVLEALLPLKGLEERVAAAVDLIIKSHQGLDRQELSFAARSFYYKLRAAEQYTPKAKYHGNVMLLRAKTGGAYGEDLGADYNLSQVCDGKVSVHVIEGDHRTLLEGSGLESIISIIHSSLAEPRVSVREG
In the case of `CCOC(=O)[C@]12Cc3ccccc3[C@H]1N(C1CCCCC1)C(=O)c1cc(OC)ccc12`, the inhibition is 53% (active).
In the case of `COc1cccc(C(c2nnnn2-c2ccc3c(c2)OCCO3)N2CCC3(CC2)C(=O)NCN3c2ccccc2)c1OC` (stereo not drawn), the inhibition was 8.72% (inactive).
Next, `COc1ccc(-n2nnnc2C(c2cccc3ccccc23)N2CCC(n3c(=O)[nH]c4ccccc43)CC2)cc1` (stereo not drawn): 34.4% (inactive).
